# Source: PubChem BioAssay (National Center for Advancing Translational Sciences (NCATS))
# AMA1 RON2 block: disrupts binding of P. falciparum AMA1 to RON2; AlphaScreen AMA1-biotinylated RON2 peptide binding; Potency, µM (top dose mostly 58.2 µM), for inactives: top-dose activity change, negative = inhibition, actives largely listed as inhibitors; actives 0.2% (n = 360,000);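 note: 0% = vehicle wells and -100% = peptide control; nearly all actives have a fitted effect of over 45% in size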
#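 AMA1 (3D7) with his tag at 25 nM final met compounds first, then biotinylated RON2 peptide at 25 nM; detection used donor plus acceptor beads, 10 µg/mL apiece, read by AlphaScreen after 30 min at room temperature.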
# Vaccinia Venus: vaccinia inhibition (Venus reporter); Vaccinia virus Venus reporter expression, fluorescence; Potency, µM (doses to about 36.5 µM), without a hit: at the top dose activity change, negative = inhibition, usual class: inhibitors; actives 0.46% (n = 330,000); AID 720580; calls by dose curve; tested in A549 cells; note: nearly all actives have a fitted effect of over 30% in size
# Pf growth 96h: P. falciparum growth inhibition at 96 hour, primary screen for plastid delayed-death inhibitors; Potency, µM (series often up to 28.7 µM), for the others: at the highest dose activity change, negative = inhibition, most hits filed as inhibitors; actives 6.9% (n = 320,000); P. falciparum luciferase reporter growth, 96 h
#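 Cell-based qHTS: luciferase-tagged P. falciparum in erythrocytes (2% hematocrit, 0.05% parasitemia final) incubated with compounds for 96 hours, 37 C, 5% CO2; luciferase detection reagent then added and luminescence measured.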
# Pf growth 48h: inhibits P. falciparum growth in the first generation, 48 h; P. falciparum luciferase growth in erythrocytes, 48 h; Potency, µM (series often up to 28.7 µM), for inactives: at the highest dose activity change, negative = inhibition, most hits filed as inhibitors; actives 5.9% (n = 310,000); AID 504832
#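 Read-out is firefly luciferase luminescence from an integrated reporter in P. falciparum, so falling signal marks reduced parasite growth. Infected erythrocytes were at 2% hematocrit and 0.1% parasitemia (final) in Albumax-supplemented RPMI 1640.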
# Vaccinia mCherry: inhibitors of vaccinia virus infection (mCherry reporter signal); Vaccinia virus mCherry reporter infection, fluorescence; AID 720579; actives 0.63% (n = 310,000); Potency, µM (doses to about 36.5 µM), for inactives: at the highest dose activity change, negative = inhibition, most hits filed as inhibitors; calls by dose curve; tested in A549 cells; note: nearly all actives have a fitted effect of over 35% in size
# * marks the source's active call; other numbers are inactive results; i = inactive; ? = inconclusive; . = not tested or not shown; [ ] = remark or other dose. Compounds with a hit are over-represented: about 8.7% of the library has one in this group of screens. Unless noted, calls come from the whole dose curve; as a rule, active = well fitted curve in the direction sought with a large enough effect; inconclusive = small, poorly fitted or top-dose-only effect, or another doubt; inactive = no such curve, though single readings can be large; an effect the other way counts as inactive or inconclusive. Unless noted, % is set by controls: 0 for no effect and ±100 for the full control effect; potency is the fitted concentration of half-maximal effect.
SMILES,AMA1 RON2 block,Vaccinia Venus,Pf growth 96h,Pf growth 48h,Vaccinia mCherry
COc1cccc(-c2ccc(SCc3ccccn3)nn2)c1,-8%,-4%,97%,111%,-11%
CCCCNc1c(C(=O)OCC)c(C)nc2c1cnn2CC,16%,-14%,15µM*,?,-1%
Cc1cc(NC(=O)c2ccc(Cl)cc2)n(-c2ccccc2)n1,-1%,.,5%,2%,.
CCOC(=O)c1c(N)sc2c1CCC(CC)C2 (stereo not drawn),0%,-27%,-12%,.,.
COc1ccc(-c2c(-c3ccccc3OC)oc3ccccc23)cc1F,2%,2%,2.6µM*,2.9µM*,-2%
C=CCNC(=O)/C(=C/c1cn(-c2ccccc2)nc1-c1cccc([N+](=O)[O-])c1)NC(=O)c1ccccc1,-4%,-10%,4.1µM*,?,-9%
CN1CCN(c2ccc([N+](=O)[O-])cc2NC(=O)c2ccccc2Cl)CC1,20%,.,?,12µM*,.
NCCN(Cc1ccc(Cl)c(Cl)c1)c1ccc(Br)cn1,.,-10%,.,.,i
CCCC1/C(=N/O)CC(c2ccccc2)NC1c1ccccc1 (stereo not drawn),-5%,0%,26%,12µM*,-14%
CC(CO)Nc1nc(SCc2ccccc2)nc2sc3c(c12)CCC3 (stereo not drawn),10%,.,7.4µM*,?,.
CCOC(=O)c1c(NC(=O)CSc2nnnn2-c2ccccc2OCC)sc2c1CC(C)(C)NC2(C)C,-8%,-29%,8.3µM*,10µM*,?
CCNC(=S)NCc1ccc(OC)c(OC)c1,14%,-6%,5.2µM*,3%,-3%
Cc1ccc2cc(CN(C(=O)c3cccc(Cl)c3)c3ccccc3)c(=O)[nH]c2c1,.,-19%,.,.,-3%
O=C1c2cccnc2C(=O)N1CO,17%,-15%,0%,29%,.
O=C(CN1CCNCC1)Nc1ccccc1Cl,12%,-16%,?,.,-23%
C(=C\c1ccc2ccccc2n1)/c1ccccc1,53%,?,305%,-39%,5µM*
Cc1ccc(NC(=O)C2CC(=O)NC(Nc3cccc(C)c3)=N2)cc1 (stereo not drawn),1%,-5%,2.1µM*,16%,-20%
COc1ccc(CN2CC(=O)N3[C@H]4c5ccccc5OC[C@@H]4[C@H](c4ccccc4)[C@]3(C)C2=O)cc1,-20%,-16%,?,9.3µM*,-14%
Cc1cccc(Nc2cc(=O)[nH]c(=O)[nH]2)c1,3%,-6%,12µM*,-7%,-5%
Cc1cccc(N2C(=O)CS(=O)(=O)C23C(=O)N(C)c2ccccc23)c1 (stereo not drawn),.,3%,.,.,4%
C=C1C=C(C(F)F)n2ncc(C(=O)Nc3ccc(N(CC)CC)cc3)c2N1,.,-11%,.,.,-17%
COc1cc(/C=N/Nc2nc(N3CCCC3)nc(N3CCCC3)n2)ccc1O,17%,.,.,?,.
COc1ccc2nc(C)cc(NCCN3CCOCC3)c2c1,-13%,-10%,?,?,i
O=C(NCC1(N2CCOCC2)CCCC1)c1cnn(-c2nccc(-c3ccco3)n2)c1C1CC1,.,0%,.,.,-7%
CC(C)Oc1ccc(C(=O)N2CCN(C(=O)c3ccco3)CC2)cc1,-18%,-2%,10µM*,-5%,i
CC(=O)Nc1ccc(NC(=O)/C(=C/c2ccco2)NC(=O)c2ccccc2)cc1,11%,-15%,?,10%,i
CCNc1nc(NCC)n2c(SCC(=O)Nc3cc(OC)ccc3OC)nnc2n1,-16%,-10%,8.3µM*,?,-12%
Cn1cccc1/C=C1\SC(=Nc2cccc(O)c2)NC1=O,-23%,.,?,2%,.
CC(=O)N1c2ccccc2C(C)(c2ccc(C)cc2)CC1(C)C (stereo not drawn),.,5%,.,.,2%
COc1ccc(C)cc1-n1cnnn1,-5%,.,57%,0%,.
